Compound activity from PubChem BioAssay.
AmpC inh det = inhibitors of E. coli AmpC beta-lactamase with detergent; P00811; purified AmpC, nitrocefin hydrolysis with detergent; Potency, µM (highest dose often 28.7 µM), inactives show top-dose activity change, negative = inhibition; actives 0.09% (n = 71,000); AID 584; active = well fitted curve in the direction sought with a large enough effect; inconclusive = small, poorly fitted or top-dose-only effect; also: % is scaled to controls: 0 for no effect and ±100 for the full control effect
Target sequence (P00811 whole entry, looked up): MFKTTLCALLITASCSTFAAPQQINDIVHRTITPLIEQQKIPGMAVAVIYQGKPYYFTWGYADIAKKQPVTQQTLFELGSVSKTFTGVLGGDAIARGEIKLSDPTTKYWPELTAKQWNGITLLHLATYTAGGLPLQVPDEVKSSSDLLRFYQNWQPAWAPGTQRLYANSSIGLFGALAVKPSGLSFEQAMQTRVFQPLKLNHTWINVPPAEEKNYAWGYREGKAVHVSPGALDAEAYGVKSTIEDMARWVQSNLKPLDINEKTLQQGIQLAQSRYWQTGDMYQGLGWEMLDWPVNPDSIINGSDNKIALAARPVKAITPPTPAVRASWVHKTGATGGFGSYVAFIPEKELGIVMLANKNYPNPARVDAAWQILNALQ
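E. coli AmpC (5.3 nM) in 20 mM phosphate pH 7.0 with 0.01% Triton X-100, preincubated 15 min RT with compound; nitrocefin (2 uL of 800 uM stock) hydrolysis followed by 480 nm absorbance every 20 s over 4 min.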
Prx2 Sm inh = blocks S. mansoni peroxiredoxin 2 enzymatic activity | actives 0.07% (n = 65,000) | AID 448 | S. mansoni Prx2 activity coupled to TGR/GSH (TGR is thioredoxin glutathione reductase), NADPH fluorescence loss, qHTS | Potency, µM
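Prx2 inhibition was measured as reduced NADPH consumption when electrons flowed from NADPH through TGR and glutathione to Prx2 and H2O2. Plates were read kinetically over 8 min; enzyme reagents were held at 4 deg C during dispensing.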
Anthrax LT inh = anthrax lethal toxin internalization inhibition; Potency, µM (titrated, usually from 40 µM), without a hit: top-dose activity change, negative = inhibition, usual class: inhibitors; actives 0.67% (n = 70,000); Cells, anthrax lethal toxin internalization, FRET ratio (460/530); also: % is scaled to controls: 0 for no effect and ±100 for the full control effect; nearly all actives have a fitted effect of over 50% in size
AmpC nodet inh = AmpC beta-lactamase inhibition, detergent-free assay. Potency, µM (series often up to 28.7 µM), inactives show top-dose activity change, negative = inhibition. P00811. AID 585. AmpC nitrocefin hydrolysis, absorbance 480 nm, no detergent. actives 1.8% (n = 71,000); also: % of control where 0% means no effect
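AmpC, 20 mM phosphate pH 7.0; 15 min cpd preinc, RT; start with nitrocefin (800 uM stock); A480 kinetic read, 20 s intervals, 4 min. No-enzyme wells = negative control.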
* = called active by the depositor; u = inconclusive; x = not tested or not shown; [ ] = dose if it differs, or a comment. Only some compounds are listed: those with a hit (about 2.6% of all), similar ones and a draw of the others. Unless noted, calls follow the shape of the full dose curve. Potency is read from the fitted curve at half-maximal effect.

SMILES	AmpC inh det	Prx2 Sm inh	Anthrax LT inh	AmpC nodet inh
Cc1ccc(NC(=O)c2c(-c3c(F)cccc3Cl)noc2C)cc1F	-1.6%	x	10µM*	-18.2%
CC(=O)c1ccc(OCC(O)CN2CCN(Cc3ccc4c(c3)OCO4)CC2)cc1 (stereo unspecified)	13.9%	>57	-16.9%	3.98µM*[single pt active]
COc1ccc(C)cc1NC(=O)c1cc2c(CO)cnc(C)c2oc1=N	12.7%	>57	u	3.16µM*[single pt active]
O=C(NCCC1=CCCCC1)C1CCN(S(=O)(=O)c2cccc3nonc23)CC1	9.8%	>57	0.3%	20µM*[single pt active]
O=C(Cc1cccs1)Nc1ccc(S(=O)(=O)N2CCCCC2)cc1	-1.8%	>57	-3.4%	12.6µM*[single pt active]
COc1ccc(CNc2ncnc3ccc(-c4ccc5c(c4)OCO5)cc23)c(OC)c1	3.4%	>57	u	3.5%
O=C(C1CCCN(S(=O)(=O)c2cccnc2)C1)N1CCN(c2ccccn2)CC1 (stereo unspecified)	11.8%	>57	u	3.98µM*[single pt active]
COC(=O)[C@@H]1C[C@H]1[C@@H](NC(C)=O)c1ccccc1	-0.2%	>57	-4.4%	-4.2%
COc1ccc(OC)c(C2=NOC(C(=O)Nc3cc(C)nn3-c3ccccc3)C2)c1 (stereo unspecified)	11.2%	>57	-11.7%	3.98µM*[single pt active]
O=C(Cc1coc2cc3c(cc12)CCC3)OCc1cc(=O)n2c(n1)sc1ccccc12	-0.5%	>57	-0.3%	10µM*
COc1cc(C(=O)N(CCc2ccccc2)C2CC3CCC(C2)N3C)cc(OC)c1OC (stereo unspecified)	-4.0%	>57	-13.2%	-9.8%
Cc1nc2cnc(N3CCN(C)CC3)nc2n(C2CC2)c1=O	21.3%	>57	u	69.4%
COCc1nnc(NS(=O)(=O)c2ccc(C)cc2)s1	14.7%	>57	-5.6%	-9.8%
O=C(NCc1ccc2c(c1)OCO2)C1CCCN(S(=O)(=O)c2cccc3nonc23)C1 (stereo unspecified)	18.6%	>57	-5.5%	10µM*[single pt active]
Cc1ncsc1C(=O)Nc1nc2c(s1)CCCC2	-0.9%	>57	10.8%	-0.6%
[O-][N+]1(CC[N+]2([O-])CCCCC2)CCCCC1	-4.8%[5.75 µM]	>57	-20.9%[8 µM]	-5.3%[5.75 µM]
CCOC(=O)C1CCCN(c2c(NCCCN3CCCC(C)C3)c(=O)c2=O)C1 (stereo unspecified)	14.2%	>57	-20.5%	3.98µM*[single pt active]
CO[C@H]1COC(=O)CCC[C@@H](C)[C@H](OC)COC(=O)[C@H]2CCCN2C(=O)C/C=C\[C@@H]1C	x	x	5.3%[8 µM]	x
CO[C@@H]1COC(=O)C/C=C\[C@@H](C)[C@H](OC)COC(=O)[C@H](COCc2ccccc2)NC(=O)C/C=C\[C@H]1C	x	x	-10.6%[1.6 µM]	x
N/N=C1/CC(=O)NC(=O)N1	-2.7%[5.75 µM]	>57	u	5.6%[5.75 µM]
COc1ncc2nc(-c3ccc(F)cc3)c(=O)n(-c3ccccc3)c2n1	1.4%	>57	-7.9%	8.1%
COC(=O)c1nc2n(n1)C(c1cccc(Cl)c1)C1=C(CC(C)(C)CC1=O)N2 (stereo unspecified)	11.1%	>57	4.5%	3.98µM*[single pt active]
Cc1onc(-c2c(Cl)cccc2Cl)c1C(=O)N[C@H]1C(=O)N2[C@H]1SC(C)(C)[C@H]2C(=O)O	0.00251µM*	>57	6.9%[3.58 µM]	0.00158µM*
CC(=O)O[C@@H]1C[C@]2(C)[C@H](C[C@@H](O)[C@H]3[C@@]4(C)CC[C@@H](O)[C@@H](C)[C@@H]4CC[C@@]32C)/C1=C(\CCC=C(C)C)C(=O)O	-5.6%	>57	-0.3%	11.2%
CC(C)CO/N=C1/[C@H]2O[C@@H]2[C@@H](O)[C@H]2[C@H]1CCn1c(=O)n(-c3ccccc3)c(=O)n12	x	x	-9.5%[8 µM]	x
SMILES	AmpC inh det	Prx2 Sm inh	Anthrax LT inh	AmpC nodet inh
Cc1ccc2c(CC(=O)OCc3csc(C)n3)coc2c1	-3.8%	>57	3.3%	37.2%
Oc1ccc2c3c1O[C@H]1c4[nH]c5ccccc5c4C[C@]4(O)[C@H](C2)N(CC2CC2)CC[C@@]314	-2.2%	>57	u	31.8%
NS(=O)(=O)c1cc2c(cc1C(F)(F)F)N[C@H](Cc1ccccc1)NS2(=O)=O	-0.5%[12.8 µM]	>57	7.9%[3.58 µM]	0.3%[12.8 µM]
Cc1onc(-c2ccccc2)c1C(=O)Nc1ccc2c(c1)OCO2	4.1%	x	-12.6%	-6.3%
CCN(CC)S(=O)(=O)c1ccc(C(=O)OCCN2C(=O)CCC2=O)cc1	11.1%	>57	3.2%	3.98µM*[single pt active]
O=C(COc1ccccc1F)c1ccc(O)cc1O	5.2%	x	-26.1%	-13.5%
O=C(Nc1nc2c(s1)CCCC2)c1ccc2ncsc2c1	12.7%	>57	10µM*	77.5%
Cc1c(O)ccc(C(=O)COc2ccccc2F)c1O	6.2%	>57	10µM*	-8.7%
COc1cc(NC2c3ccccc3C(=O)N2c2ccc(C)cn2)cc(OC)c1OC (stereo unspecified)	12.9%	>57	5.8%	75.8%
CCOC(=O)N1CCC(NC(=O)c2ccc(CS(=O)(=O)c3ccc(OC)cc3)o2)CC1	13.2%	>57	6.6%	3.98µM*[single pt active]
CN(C)c1ccnc(SCc2ccccc2Cl)c1C#N	-2.8%	>57	7.94µM*	-1.5%
Cc1cc(NC(=O)c2cc(-c3cccs3)nc3ccccc23)no1	5.5%	>57	u	3.98µM*[single pt active]
CCc1ccc2c(c1)N(C[C@H](C)CN(C)C)c1ccccc1S2	-0.8%[5.75 µM]	>57	-24.9%[8 µM]	17.8%[5.75 µM]
CO[C@@H]1/C=C\O[C@@]2(C)Oc3c(C)c(O)c4c(c3C2=O)C(=N[C@H]2CC[C@H](O)O[C@@H]2C)C=C(NC(=O)/C(C)=C\C(=O)[C@@H]2C[C@@H]2[C@@H](O)[C@H](C)[C@@H](O)[C@H](C)[C@H](OC(C)=O)[C@@H]1C)C4=O	-1.6%[5.75 µM]	>57	13.7%[8 µM]	34.9%[5.75 µM]
COc1cccc(-c2ccc3ncnc(NCc4ccccc4OC)c3c2)c1	12.6µM*	>57	3.98µM*	1.26µM*
O=C(Cn1c(=O)oc2ccccc21)N1CCN(c2ccc(N3CCOCC3)nn2)CC1	12.5%	>57	1.9%	2.51µM*[single pt active]
C=C(C)CN(CC#N)CC(=C)C	-2.7%[5.75 µM]	>57	-11.3%[8 µM]	15.3%[5.75 µM]
O=C(Nc1cccc(S(=O)(=O)C(F)F)c1)c1ccc(Cl)c(S(=O)(=O)N2CCOCC2)c1	2.4%	>57	10µM*	-7.1%
O=C1c2ccccc2C(=O)N1c1ccc(Cc2ccc(N3C(=O)c4ccccc4C3=O)cc2)cc1	-5.3%[5.75 µM]	>57	u	5.5%[5.75 µM]
O=C(CN1C(=O)C2C3C=CC(C3)C2C1=O)Nc1ccc2nccnc2c1 (stereo unspecified)	12.9%	>57	7.1%	3.98µM*[single pt active]
O=C(Nc1ccc(S(=O)(=O)N2CCCCCC2)cc1)c1ccc(Br)o1	8.4%	>57	1.58µM*	-11.4%
CC(C)CNC(=O)c1cccc(NC(=O)c2ccc(NC(=O)c3ccco3)cc2)c1	-1.0%	>57	-3.9%	15.8µM*[single pt active]
Cc1noc(C)c1-c1cncnc1Nc1ccccc1	6.1%	>57	-4.8%	7.9%
COC(=O)c1nc2n(n1)C(c1cccc(Cl)c1)C1=C(CCCC1=O)N2 (stereo unspecified)	10.9%	>57	-3.8%	3.98µM*[single pt active]
CC1CC(C)CN(S(=O)(=O)c2ccc(C(=O)Nc3nnc(-c4cccs4)o3)cc2)C1 (stereo unspecified)	7.6%	>57	16.8%	-9.1%
COc1cc2c(cc1OC)[C@@H]1C(=O)c3ccc4c(c3O[C@@H]1CO2)C=CC(C)(C)O4	-3.0%	>25.6	u	119.2%
COCCCNC(=O)CCCn1c(=O)[nH]c2ccccc2c1=O	-3.5%	>57	-9.5%	-8.9%
COc1ccc(-c2nc(CS(=O)CC(=O)NCc3ccc4c(c3)OCO4)c(C)o2)cc1 (stereo unspecified)	14.0%	>57	-5.2%	95.9%
